Source: PubChem
M1 PAM parental = nonselective activator or artifact in parental CHO-K1 calcium assay. AID 602247. 360,000 tested, 0.02% active. activation, % at 3 µM. ATP EC20, Fluo-8 calcium fluorescence; 0% at ATP EC20, 100% at ATP max;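 active = activation above the run cutoff, the mean activation of all test compounds plus 3 SD, cut at about 40% in these data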;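 note: peak over basal fluorescence ratio in a 140 s read after ATP addition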
M1 PAM = potentiates human M1 receptor response to acetylcholine. CHO-K1 hM1, Fluo-8 calcium fluorescence, ACh EC20; 0% = ACh EC20, 100% = maximal ACh. activation, % at 3 µM. 360,000 tested, 0.088% active; in the data active = activation above about 19%, passing the limit was not always enough
Target sequence (P11229 whole entry, looked up): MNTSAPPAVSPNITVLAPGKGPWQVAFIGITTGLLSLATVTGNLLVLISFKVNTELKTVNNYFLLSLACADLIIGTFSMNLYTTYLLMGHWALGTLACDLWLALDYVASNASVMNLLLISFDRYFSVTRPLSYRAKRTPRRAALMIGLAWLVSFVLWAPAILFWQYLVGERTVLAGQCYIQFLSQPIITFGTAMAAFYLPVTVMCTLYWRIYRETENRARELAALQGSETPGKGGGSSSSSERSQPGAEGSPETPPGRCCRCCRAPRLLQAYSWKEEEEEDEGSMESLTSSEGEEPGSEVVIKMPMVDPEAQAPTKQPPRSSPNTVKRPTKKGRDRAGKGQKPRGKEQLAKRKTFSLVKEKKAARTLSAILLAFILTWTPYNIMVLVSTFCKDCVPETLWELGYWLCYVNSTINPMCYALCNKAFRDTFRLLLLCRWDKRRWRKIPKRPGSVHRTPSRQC
M1 ag = human M1 muscarinic receptor agonism; AID 588814; activation, % at 3 µM; CHO-K1 hM1, Fluo-8 calcium fluorescence, agonist mode; 0% DMSO, 100% acetylcholine EC100; P11229; 360,000 tested, 0.33% active;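 active = activation above the run's mean compound activation plus 3 SD, cut at about 16% in these data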;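 note: peak over basal fluorescence ratio within a 140 s kinetic read after compound addition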
M1 ag parental = M1 agonist counterscreen hit in parental CHO-K1 cells; 360,000 tested, 0.48% active; AID 602248; activation, % at 3 µM; Fluo-8 calcium fluorescence; scaled to maximal ATP response, vehicle zero; in the data active = activation above about 15%;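 note: untransfected CHO-K1 host cells lacking M1 receptor as counterscreen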
M1 antag = human CHRM1 antagonism | P11229 | inhibition, % at 3 µM | CHO-K1 hM1, Fluo-8 calcium fluorescence, ACh EC80 antagonist | 360,000 tested, 1.3% active | AID 588852;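 active = percent inhibition above its own plate's cutoff, namely the mean of that plate's compound wells plus 3 SD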;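 note: peak over basal fluorescence ratio during 140 s after agonist addition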
CHO-K1 Ca antag = counter-screen for M1 antagonists: effect in parental CHO-K1 cells; 360,000 tested, 0.6% active; ATP-induced calcium, Fluo-8 fluorescence; AID 602250; inhibition, % at 3 µM;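 active = inhibition above a per-plate cutoff, the plate's mean sample inhibition plus 3 SD, cut at about 24% in these data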
Each line names hits and unclear results; the compound was inactive in the other large screens; ! = a repeat was not active. Shown are actives, neighbours in structure and some others; about 2.3% of the full set was active somewhere.

COc1cccc(S(=O)(=O)N(C)C[C@@H]2Oc3ncc(C#CCN(C)C)cc3C(=O)N([C@H](C)CO)C[C@H]2C)c1	M1 antag 49
Cc1cc(C)c2nc(N3CCCC(C(=O)NC4CCCC4)C3)sc2c1 (stereo not drawn)	none
NS(=O)(=O)c1ccc(NC(=O)CSc2nnc(Cc3cccs3)n2-c2ccccc2)cc1	none
COc1ccc(NC(=O)CCN2CCN(S(=O)(=O)c3cc(Cl)ccc3OC)CC2)cc1	M1 PAM parental 62
COc1cc(C2/C(=C(\O)c3ccc4c(c3)CC(C)O4)C(=O)C(=O)N2CCN2CCOCC2)cc(OC)c1OC (stereo not drawn)	none
O=C(/C=C1\NC2(CCCC2)Cc2ccccc21)C(=O)N/N=C/c1ccc(O)c(O)c1	M1 ag 17
COCCn1c2nc(=O)n(-c3ccccc3)c(=O)c-2nc2ccccc21	M1 ag 56, M1 ag parental 73
O=C(c1cccc(Cl)c1)N1CCC(N2CCC(C(=O)N3CCCC3)CC2)CC1	none
NC(=O)CCN1CCN(CCOC2Cc3cc(Cl)ccc3Sc3ccccc32)CC1 (stereo not drawn)	none
CC1=C(Sc2ccccn2)C(=O)NC(C)(C)C1	CHO-K1 Ca antag 27
Cn1c(SCC(=O)Nc2ccc3nc(SCC(=O)N4CCCC4)sc3c2)nnc1-c1ccc(N)cc1	CHO-K1 Ca antag 31
COC(=O)c1[nH]c2ccc(Cl)cc2c1NC(=O)CCN1CCN(C2CCCCC2)CC1	M1 antag 62
CCC(C(=O)NC1CCCCCC1)c1ccccc1 (stereo not drawn)	none
CSCCC(NC(=O)c1ccc([N+](=O)[O-])cc1Cl)C(=O)OC(C)C(=O)NCc1ccco1 (stereo not drawn)	none
O=C(NCCc1ccc(Cl)cc1)c1ccc(CS(=O)Cc2ccccc2Cl)o1 (stereo not drawn)	M1 antag 37
Cc1cc(O)cc(O)c1/C=N/NC(=O)c1ccc2c(c1)OCCO2	none
COc1ccc(C(=O)NCC(c2ccco2)N2CCc3ccccc32)cc1 (stereo not drawn)	none
Cc1cc(NCc2ccccc2)n2ncc(-c3ccccc3)c2n1	M1 antag 39
CSc1cccc(NC(=O)COC(=O)c2ccccn2)c1	none
COc1cc(/C=N/N2CCCCC2)cc([N+](=O)[O-])c1O	M1 ag 25
Cn1c(=O)cc(OCCCC(=O)N2CCN(c3ccccc3)CC2)c2ccccc21	CHO-K1 Ca antag 30
COc1ccc(NC(=O)c2cccc(-c3ccc(O)cc3)c2)cn1	none
Nc1cc(Cl)ccc1CN1C(=O)c2ccccc2C1=O	none
CN(c1ncc(C(F)(F)F)cc1Cl)N1C(=O)c2cccc([N+](=O)[O-])c2C1=O	none
CCCCNC(=O)c1nc(C2CCN(S(=O)(=O)c3c(F)cccc3F)CC2)oc1-c1ccccc1	none
Cc1ccc2cc(CN(Cc3cccs3)Cc3nnnn3CC3CCCO3)c(=O)[nH]c2c1C (stereo not drawn)	CHO-K1 Ca antag 23.7
COc1cccc(NC(=O)C2CCN(S(=O)(=O)c3ccc4c(c3)CC(C)N4C(C)=O)CC2)c1 (stereo not drawn)	none
CC1(c2ccc(OC(F)F)cc2)NC(=O)N(CC(=O)Nc2cccc(F)c2)C1=O (stereo not drawn)	M1 ag 45, M1 ag parental 32, M1 antag 40, CHO-K1 Ca antag 44
CCCCN(C(=O)C1CCC1)c1c(N)n(CCC)c(=O)[nH]c1=O	none
COc1cc(CNC(=O)c2cc3ccccc3oc2=O)cc(OC)c1OC	none
CC(=O)N1CCN(c2ccccc2NC(=O)COc2cc(C)ccc2C(C)C)CC1	M1 antag 29.6
CCCCN1C(=O)/C(=C/C=C2\SCCN2C)SC1=S	M1 ag parental 16
CC(=O)c1ccccc1OCCCCN1CCCCC1	M1 antag 59
O=C(C[C@H]1C/C=C\C[C@H](Cc2ccc(F)cc2)C(=O)O[C@@H](c2ccccc2)CNC1=O)N[C@H](CO)Cc1ccccc1	M1 ag 37
O=c1cc2c(nn1Cc1ccc(Cl)cc1)-c1ccccc1CC2	none
O=C(c1ccc2c(c1)OCO2)C1CCCN(Cc2c(F)ccc(F)c2F)C1 (stereo not drawn)	M1 antag 88
COc1ccccc1CNC(=O)C1CCC(=O)N(CCCc2ccccc2)C1 (stereo not drawn)	CHO-K1 Ca antag 32
